# High-throughput results deposited in PubChem BioAssay by National Center for Advancing Translational Sciences (NCATS).
# Sampled rows, rich in hits. Any-hit rate of the full collection: about 19%.
# ELG1 DNA repair – qHTS screen for small molecules that inhibit ELG1-dependent DNA repair in human embryonic kidney (HEK293T) cells expressing luciferase-tagged ELG1; hit rate 2.3% among 330,000; HEK293T ELG1-luciferase reporter, luminescence, 16 h; DNA damage induced by 5-fluorouridine; Potency, µM (titrated, usually from 46.1 µM), actives largely listed as inhibitors; note: nearly all actives have a fitted effect of over 55% in size
#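 Reporter activity after DNA damage by 5-fluorouridine is monitored. Compound-treated cells incubate 16 hr at 37 °C, then ONE-Glo is added for 30 min before luminescence reading.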
# DT40 TDP1 no CPT – qHTS for Inhibitors of human tyrosyl-DNA phosphodiesterase 1 (TDP1): qHTS in cells in absence of CPT; DT40 Tdp1-/- hTDP1 cells, no CPT, ATP luminescence, 48 h; Potency, µM (doses to about 46.2 µM), actives largely listed as inhibitors; hit rate 15% among 420,000; AID 686978, 2013; note: nearly all actives have a fitted effect of over 55% in size
#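 No-CPT arm: Tdp1-/-;hTDP1 DT40 cells (400/well) plus compounds, incubated ≥48 hr at 37 °C. Readout CellTiter-Glo luminescence.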
# HT1080-NT tox – qHTS for induction of synthetic lethality in tumor cells producing 2HG: qHTS for the HT-1080-NT fibrosarcoma cell line | HT-1080-NT fibrosarcoma viability, CellTiter-Glo ATP luminescence, 48 h | Potency, µM (titrated, usually from 46.1 µM), actives largely listed as cytotoxic | hit rate 1.6% among 360,000 | AID 686970, 2013;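 note: NT is the 2HG producing partner of a matched IDH1 knockdown line; nearly all actives have a fitted effect of over 55% in size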
#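 Toxicity toward the 2HG-producing NT line was scored as %Activity, normalised to DMSO and no-cell wells, from CellTiter-Glo luminescence after 48 hours' treatment.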
# TDP1 cell CPT – qHTS for Inhibitors of human tyrosyl-DNA phosphodiesterase 1 (TDP1): qHTS in cells in presence of CPT; chicken DT40 Tdp1-/-;hTDP1 cells + 20 nM CPT, ATP luminescence, 48 h; Potency, µM (series often up to 46.2 µM), hits mostly inhibitors; hit rate 12% among 420,000; AID 686979, 2013; note: nearly all actives have a fitted effect of over 55% in size
#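 Cell growth measured by CellTiter-Glo luminescence after a minimum 48 h, 37 C compound exposure with 20 nM CPT in Tdp1-knockout DT40 cells stably expressing hTDP1, seeded 400/well; qHTS titration format.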
# IL-1B inflam inh – qHTS for Inhibitors of Inflammasome Signaling: IL-1-beta AlphaLISA Primary Screen; THP-1 LPS/ATP IL-1B secretion, AlphaLISA, 16 h; active compounds read low; activity change, % at 57.5 µM; hit rate 4.7% among 360,000; AID 743279, 2014; in the data active = activity change below about -50%; inconclusive = mostly about -30% to -49%
#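 THP-1 cells pretreated 1 hr with compounds (up to 57.5 uM final), then stimulated with LPS (250 ng/mL final) plus ATP (1.25 mM final); secreted IL-1B measured by AlphaLISA after 16 hr, decreased signal indicating inhibition.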
# HT1080 IDH1KD tx – qHTS for induction of synthetic lethality in tumor cells producing 2HG: qHTS for the HT-1080-IDH1KD cell line. Potency, µM (doses to about 46.1 µM), most hits filed as cytotoxic. HT-1080 IDH1 knockdown viability, ATP luminescence, 48 h. hit rate 2% among 360,000. AID 686971, 2013
#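 Assay cells: HT-1080 with IDH1 knockdown, 750 per well, RPMI/5% FBS. Exposure: 48 h at 37 °C following 2 h pre-incubation. Read: CellTiter-Glo luminescence; fitted concentration-response, curve class assigned.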
# Numbers stand for hits; . = inactive; ? = inconclusive; / = no result shown; [ ] = remark or other dose. Unless noted, calls come from the whole dose curve; as a rule, active = well fitted curve in the direction sought with a large enough effect; inconclusive = small, poorly fitted or top-dose-only effect, or another doubt; inactive = no such curve, though single readings can be large; an effect the other way counts as inactive or inconclusive.
SMILES,ELG1 DNA repair,DT40 TDP1 no CPT,HT1080-NT tox,TDP1 cell CPT,IL-1B inflam inh,HT1080 IDH1KD tx
COC(=O)C1=CN(c2ccccc2OC)C(N)=C(C#N)C1c1cccc([N+](=O)[O-])c1 (configuration not stated),/,1.3µM,2.3µM,0.82µM,.,1.8µM
Cn1ccc(C(=O)NCC2CCC3(CCN(Cc4ccc(F)cc4F)CC3)O2)n1 (configuration not stated),/,.,/,.,/,/
O=c1[nH]c(=O)c2[nH]c(=O)[nH]c2[nH]1,/,.,/,.,/,/
COc1ccc(C)cc1NC(=O)CCc1c(C)nn(-c2ccc(N3CCCCC3)nn2)c1C,?,25.9µM,.,?,?,.
Cc1cc(NC(=O)CN2C(=O)NC3(CCCCCC3)C2=O)ccc1Br,?,21µM,?,?,.,?
Cc1ccc(C(=O)NCC(c2ccc(F)cc2)N2CCOCC2)cc1S(=O)(=O)N1CCOCC1 (configuration not stated),/,.,.,.,.,.
Cc1cccc(NS(=O)(=O)c2ccc(C)c(C(=O)NCC(c3cccs3)N(C)C)c2)c1 (configuration not stated),.,?,.,18µM,.,.
CSc1ccccc1NC(=O)CSc1nnc(COc2ccccc2)o1,.,.,.,.,.,.
O=C(CCCSc1nc2ccccc2[nH]1)NC1CCCCC1,.,29µM,.,?,.,.
Oc1ccc(NCc2cccs2)cc1,.,13µM,?,?,.,?
COc1cc2ccccc2cc1C(=O)N1CCN(c2nc3c(F)cccc3s2)CC1,/,16µM,/,21µM,/,/
COc1ccc(OC)c(NC(=O)c2ccccc2N(C)S(=O)(=O)c2ccc(C)cc2)c1,?,?,.,?,.,.
CC1(C)Cc2c(sc3nc(=S)[nH]c(N)c23)CO1,.,/,/,/,/,/
CCN1C(=O)/C(=C\c2cccs2)C(C(=O)OC)=C1C,?,?,.,.,.,.[9.24 µM]
OCCN(Cc1ccccn1)Cc1ccccn1,/,?,.,?,.,.
CC(=O)Nc1c(O)c2ccccc2[nH]c1=O,.,.,.,.,.,.
CN([C@@H](C(=O)OC(C)(C)C)c1ccccc1)S(=O)(=O)c1cccc(S(=O)(=O)N(C)[C@@H](C(=O)OC(C)(C)C)c2ccccc2)c1,.,?,.,13µM,.,.
CCc1ccc(NC(=O)COC(=O)C2(c3ccc(Cl)cc3)CCCC2)cc1,.,21µM,.,21µM,.,.
O=C(c1ccc(Cn2c(=O)[nH]c3ccccc3c2=O)cc1)N1CCN(c2ccc(Cl)cc2)CC1,23µM,16µM,?,23µM,.,?
COc1ccc(NC(=O)CSc2nncn2C)c([N+](=O)[O-])c1,.,.,.,.,.,.
Nc1nc(CN2CCN(c3ccccc3F)CC2)nc(Nc2ccc3c(c2)OCCO3)n1,23.1µM,?,.,?,.,.
COc1cc(/C=N/NC(=O)c2cc(-c3ccccc3)sc2N)cc(OC)c1OC,23µM,16µM,?,16µM,-72,?
Cn1c(=O)n(CCCc2ccccc2)c(=O)c2c1nc1n2CCN1c1ccccc1,/,6.5µM,/,7.3µM,/,/
CC(C)(C)OC(=O)N1CCc2onc(-c3ccccc3[N+](=O)[O-])c2C1=O,/,.,.,.,.,.
O=c1c2ccccc2ncn1-c1ccc(Cl)cc1[N+](=O)[O-],.,?,.,?,.,.
SMILES,ELG1 DNA repair,DT40 TDP1 no CPT,HT1080-NT tox,TDP1 cell CPT,IL-1B inflam inh,HT1080 IDH1KD tx
CCCCCCn1c(=O)n2n(c1=O)[C@@H]1CN(S(=O)(=O)c3ccc(C)cc3)C[C@]1(O)[C@@H](OC(=O)NCC1CCCCC1)C2,/,16.4µM,?,?,?,?
Cc1coc2cc3oc(=O)c(CCC(=O)NCCCn4ccnc4)c(C)c3cc12,.,?,.,?,.,.
O=C(Nc1nc(-c2cc3ccccc3oc2=O)cs1)c1ccco1,.,?,.,?,.,.
c1ccc(Nc2nc(N3CCCCC3)nc(N3CCNCC3)n2)cc1,.,18µM,?,29µM,-65,?
C=CCC[C@@H](Cc1ccc(F)cc1)C(=O)OC[C@@H](NC(=O)[C@@H](CC=C)CC(=O)N[C@H](CO)Cc1ccccc1)C(C)(C)C,?,16.4µM,?,23.1µM,.,.
Cc1ccc(S(=O)(=O)N2C[C@H]3N(C(=O)OC(C)C)N(C(=O)OC(C)C)C[C@H](OC(=O)NC4CC4)[C@@]3(O)C2)cc1,/,?,.,.,.,.
COc1ccc(-c2cc(C(=O)N3CCN(S(=O)(=O)c4ccccc4)CC3)[nH]n2)cc1,?,?,.,20.6µM,.,.
CCOC(=O)c1c(-c2cccs2)csc1NC(=O)CC(C)C,.,20.6µM,.,18.4µM,.,.
O=c1[nH]c(=S)[nH]c2c1C(c1ccc(F)cc1)OC(CCc1ccccc1)C2 (configuration not stated),/,?,.,.,.,.
Cc1cccc(N2CCN(C(=O)c3ccc4ccccc4c3)CC2C)c1 (configuration not stated),?,?,.,?,?,.
O=C(Nc1ccc2nc(SCC(=O)N3CCc4ccccc43)sc2c1)c1cccc(F)c1,/,4.11µM,/,3.66µM,/,/
CCc1ccccc1Nc1ncnc2ccccc12,.,?,.,?,.,.
O=C(c1[nH]c(C(F)(F)F)nc1-c1ccccc1)N1CCN(C(=O)C2CCCO2)CC1 (configuration not stated),/,.,.,.,.,.
CC1(C)Cc2c(cnn2-c2cccc(F)c2)C(NC(=O)CN2CCCC2=O)C1 (configuration not stated),.,?,.,.,.,.
O=C(NNC(=O)C1CCCN(S(=O)(=O)c2ccc3ccccc3c2)C1)C1CC1 (configuration not stated),.,?,.,?,.,.
CC(C)N(C(=O)CSc1cn(CC(=O)N2CCCCCC2)c2ccccc12)C(C)C,/,18µM,/,?,/,/
Cc1ccc(N(C(C)C(=O)Nc2cc(Cl)ccc2Oc2ccccc2)S(C)(=O)=O)cc1 (configuration not stated),.,?,?,?,-69.2,.
CCCCNC(=O)c1cnn2c(C)c(Cc3c(F)cccc3Cl)c(C)nc12,/,3.7µM,/,7.3µM,/,/
Cc1cc(OC(=O)c2cccc(F)c2)c([N+](=O)[O-])c(=O)[nH]1,.,.,.,.,.,.
CSc1nc(NCc2ccccc2)c2c3c(sc2n1)CN(C)CC3,.,23µM,?,23µM,?,?
O=C(N/N=C/c1cccn1-c1ccc([N+](=O)[O-])cc1)c1cccnc1,.,25.9µM,.,13µM,.,?
Cc1ccc(-c2nc(-c3cc4cccc(OCc5cccc(F)c5)c4oc3=O)no2)cc1,/,13µM,/,15µM,/,/
